Compound activity deposited in PubChem by several laboratories.
An excerpt weighted towards active compounds, which were near 2.2% of everything screened.
aSyn UTR inh – MLPCN primary screen, SNCA 5' untranslated region; 0.82% of 300,000 active; alpha-synuclein 5'UTR reporter, inhibitor activity; AID 1813; inhibition, % (tested at 7.5 µM); in the data active = inhibition above about 60%;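 also: H4 neuroglioblastoma cells stably carrying SNCA 5'UTR luciferase fusion; 0% = DMSO wells and 100% = positive control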
IEC-6 tox – counter-screen for KLF5 inhibitors: cytotoxicity in IEC-6 cells; AID 1825; 0.78% of 290,000 active; inhibition, % at 5 µM; IEC-6 cytotoxicity, luminescence viability;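 also: 0% = plate median of test compound wells and 100% = cytotoxic reference compound wells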
Ba/F3 V617F tox – reduce viability of Ba/F3 cells dependent on JAK2V617F | Ba/F3 EpoR-JAK2V617F viability, ATP luminescence | inhibition, % at 5.6 µM | AID 1446 | 1.1% of 220,000 active;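 active = inhibition above the campaign mean plus 3 SD over all tested compounds, cut at about 24% in these data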;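 also: cytokine-independent growth of Ba/F3 cells driven by EpoR plus mutant JAK2; 0% = DMSO-treated cells and 100% = JAK inhibitor I control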
KLF5 inhibitor – kruppel-like factor 5 inhibition. DLD-1 KLF5 promoter-luciferase reporter, luminescence. 0.23% of 290,000 active. inhibition, % at 5 µM;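 active = inhibition above a per-plate limit of that plate's mean compound inhibition plus 3 SD, cut at about 60% in these data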;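 also: 0% = DMSO wells and 100% = LY294002 at 200 µM; higher means less KLF5 promoter-driven luciferase light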
BaF3 parental – parental Ba/F3 viability inhibition as JAK2V617F counter-screen; CellTiter-Glo ATP luminescence; inhibition, % at 5.6 µM; 1.1% of 220,000 active;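 active = inhibition above a per-campaign cutoff, the mean inhibition of all tested compounds plus 3 SD, cut at about 27% in these data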;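 also: 0% = DMSO wells and 100% = JAK Inhibitor I control wells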
APP transl inh – APP translation inhibition; AID 1285; SH-SY5Y APP 5'UTR-luciferase reporter, luminescence; inhibition, % at 2 µM; 0.82% of 190,000 active;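 active = inhibition above a set limit, derived from the sample mean plus 3 SD, cut at about 45% in these data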
IEC-6 tox confirm – IEC-6 cytotoxicity, confirmation assay; shares compounds with IEC-6 tox; IEC-6 rat intestinal epithelial viability, luminescence; inhibition, % at 5 µM; 63% of 1,900 active; AID 1907;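 also: 0% = vehicle and 100% = reference cytotoxic drug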
An asterisk follows results filed as active; / = no result given. Rule as the data show it, unless noted: active = inhibition above about 22%; inactive = the rest.

SMILES | aSyn UTR inh | IEC-6 tox | Ba/F3 V617F tox | KLF5 inhibitor | BaF3 parental | APP transl inh | IEC-6 tox confirm
COc1ccc(C2CC(=O)N(C)c3ccccc3S2)cc1 (configuration not stated) | -38.3 | 23.7* | 3.7 | -30.2 | -6.1 | -6.3 | 9.4
Cc1cc(/C=N/Nc2ccc([N+](=O)[O-])cn2)c(C)n1-c1ccccc1 | -136.6 | -6.8 | 6.0 | -16.5 | 16.7 | -7.6 | /
Cc1nnc(N/N=C/c2ccc(-c3ccccc3F)o2)n1N | -107.5 | 102.2* | 5.4 | -97.9 | 7.9 | -35.8 | 4.6
CCCCOC(=O)c1cc(Cl)c(O)c(OC)c1 | 17.5 | 2.8 | -1.9 | -14.3 | -0.8 | / | /
Cc1ccc(C(=O)Nc2cccc(C(F)(F)F)c2)cc1Nc1cncnc1 | -11.1 | -3.5 | / | -0.3 | / | / | /
Cc1ccc(-n2c(O)c(/C=C3/C(c4ccccc4)=Nc4ccccc43)c(=O)[nH]c2=O)cc1 | -3.5 | 65.7* | 74.1* | 27.6 | 60.5* | 76.1* | 59.5*
CSc1cccc(NC(=S)N2CCC(N(C)C3CCCCCC3)CC2)c1 | 0.6 | 5.8 | 5.0 | 3.1 | 11.0 | 17.1 | /
Cc1nc2ccc(C(=O)N3c4ccccc4CC3C)cc2s1 (configuration not stated) | 42.2 | 25.0* | 3.0 | -3.9 | 11.7 | 4.2 | 34.4*
COc1ccc(OC)c(/C=N/NC(=O)c2[nH]nc3c2CCc2ccccc2-3)c1 | -7.7 | -10.3 | -2.0 | 7.2 | 5.5 | 5.5 | /
O=C(N/N=C/c1cccnc1)c1ccc([N+](=O)[O-])cc1 | 14.2 | 1.6 | -2.9 | -13.4 | 0.8 | 4.5 | /
O=C(O)c1ccccc1NC(=O)C1CCCO1 (configuration not stated) | 14.2 | 3.9 | -3.0 | -9.7 | 0.8 | -13.2 | /
O=C(Nc1ccc(N2CCCC2)cc1)c1cc(Cl)ccc1Cl | -241.2 | 56.5* | / | -28.3 | / | / | 27.1*
Nc1ccc(-c2nc3ccccc3s2)cn1 | -109.6 | -3.6 | / | -111.0 | / | / | /
O=C1CN(C(=O)COC(=O)/C=C/c2ccco2)c2ccccc2N1 | -11.1 | -9.5 | -1.5 | -28.2 | 5.1 | 6.7 | /
O=C(N/N=C/C(Br)=C\c1ccccc1)c1n[nH]c2c1CCC2 | 18.0 | 74.6* | 85.0* | 44.1 | 78.4* | 95.7* | 82.3*
CCOCCCNC(=O)c1cc2c(=O)n(CC)c3ccccc3c2s1 | -79.9 | 22.0* | / | -57.3 | / | / | 6.5
Cc1ccc(-n2c(=O)[nH]c3ncccc3c2=O)cc1 | -5.9 | 5.4 | 1.8 | 0.2 | 6.3 | -8.3 | /
Cc1cc(C)n2c(C)nnc2c1 | -12.8 | -2.9 | -2.4 | -5.3 | -1.5 | / | /
CC(/C=N/NC(=O)c1n[nH]c2c1CCC2)=C\c1ccccc1 | 28.8 | 85.5* | 82.9* | 11.1 | 79.7* | 94.3* | 62.2*
CCN(CC)c1ccc(/C=N/NC(=O)c2nnn(-c3nonc3N)c2C(C)C)c(O)c1 | 92.0* | 96.7* | / | 49.6 | / | / | 67.8*
CC(NC(=O)C1C(=O)N(CCO)C2(C)CC1c1ccccc1O2)c1ccccc1 (configuration not stated) | 4.7 | -0.3 | 1.3 | 12.9 | 1.0 | 0.4 | /
COc1cc(Nc2c3c(nc4ccccc24)CCC3)cc(OC)c1OC | 28.8 | 84.6* | / | 53.8 | / | / | 58.4*
COc1ccc(/C=C2\CCc3ccccc3C2=O)cc1O | 14.2 | 27.9* | / | 2.6 | / | / | 3.2
COc1ccc(-n2c(SCC(=O)Nc3ncc(Cl)cc3Cl)nc3ccccc32)cc1 | 30.3 | 69.3* | 3.8 | 40.9 | 7.1 | -10.1 | 38.8*
O=C1N(c2ccccc2)C[C@@H]2C[C@@H](c3cccs3)N3CCC[C@@]123 | -18.4 | 4.9 | -3.0 | -16.3 | -2.1 | 7.1 | /
SMILES | aSyn UTR inh | IEC-6 tox | Ba/F3 V617F tox | KLF5 inhibitor | BaF3 parental | APP transl inh | IEC-6 tox confirm
Cc1cc(C(=O)NNc2ccc(F)cc2F)no1 | -2.1 | 32.0* | -0.5 | 21.3 | -1.4 | / | -8.0
O=C(NCc1cccnc1)c1ccc([N+](=O)[O-])cc1 | 9.9 | -2.6 | 1.0 | -16.9 | 5.8 | -2.0 | /
COc1cc(C(=O)Nc2ccc3c(c2)ncn3C)cc(OC)c1OC | 25.4 | 54.9* | / | 50.4 | / | / | 34.1*
CCOC(=O)C1=NNC2C(=O)N(C3CCCCC3)C(=O)C12 (configuration not stated) | -12.5 | -0.3 | -0.8 | -7.9 | 3.8 | -7.1 | /
Cc1cccc(OCCSc2ncnc3nc[nH]c23)c1 | -14.1 | 1.0 | 4.4 | -8.0 | 6.6 | -7.1 | /
Nc1c(C(=O)NC2CC2)c2nc3ccccc3nc2n1-c1ccc2c(c1)OCO2 | 26.4 | -0.6 | -0.9 | -21.6 | 3.4 | -4.2 | /
Cc1cc(C(C)(C)C)cc(C)c1C[n+]1ccc2ccccc2c1 | 7.4 | 27.7* | / | -21.1 | / | / | 22.3*
O=C(Nc1ccccc1SCC1CSc2nc3ccccc3c(=O)n21)c1cccc(Cl)c1 (configuration not stated) | -54.5 | 69.4* | 3.5 | 30.1 | 4.7 | -1.2 | 41.8*
Cc1cc(-c2ccc(C(C)C)c(S(=O)(=O)N3CCN(c4ccccn4)CC3)c2)on1 | -46.5 | 23.2* | / | 14.7 | / | / | 12.3
O=C(NCc1ccc2c(c1)OCO2)c1nc(S(=O)(=O)Cc2ccccc2F)ncc1Cl | 42.0 | 35.1* | / | 10.8 | / | / | 12.1
Fc1cc(Cl)ccc1NC(=S)NCCN1CCOCC1 | 8.7 | 1.2 | -3.6 | 15.9 | -1.5 | -0.7 | /
CCN(CC(=O)NCc1ccc(F)cc1)C(=O)/C=C/c1ccc(OC)c(S(=O)(=O)NC(C)C)c1 | 63.2* | 72.9* | / | 48.0 | / | / | 49.9*
O=C(O)CSc1nnc(-c2ccc3c(c2)OCO3)o1 | 9.8 | -1.7 | -1.1 | -5.0 | 7.1 | -16.6 | /
O=C(COC(=O)Cc1c[nH]c2ccccc12)Nc1cccc2ccccc12 | -0.2 | 5.2 | 1.2 | -9.8 | 5.2 | -3.9 | /
Cc1ccc2c(c1)C(=O)C(=O)N2CC1COc2ccccc2O1 (configuration not stated) | -37.2 | 82.6* | / | -8.1 | / | / | 8.9
O=C(N/N=C/c1c[nH]c2ccccc12)c1[nH]c2ccc(Br)cc2c1-c1ccccc1 | -26.4 | 81.9* | 76.2* | 43.7 | 68.4* | 91.9* | 63.1*
CCOC(=O)C1(O)CC(C)=NN1C(=O)c1cccc(Cl)c1 (configuration not stated) | 2.3 | 4.5 | -0.4 | -6.6 | 7.0 | 4.0 | /
COCCCNC(=S)Nc1cc2oc3ccccc3c2cc1OC | -0.4 | 33.6* | / | 16.1 | / | / | 22.3*
O=C(Oc1c(CN2CCOCC2)cc(Cl)c2cccnc12)c1ccccc1Br | 47.9 | 24.5* | -2.6 | 6.0 | 1.3 | / | 21.0
COc1ccc(C2C3(C#N)C(N)=NC(OC)(OC)C23C#N)cc1 (configuration not stated) | -18.7 | 0.8 | -2.0 | -12.8 | 3.2 | 7.9 | /
COc1ccccc1/C=C\C=N\n1c(C2CCCCC2)n[nH]c1=S | 13.6 | -4.3 | -4.9 | -32.0 | 1.1 | -3.6 | /
COC(=O)c1ccc2nc(C)cc(Nc3ccc(N(C)C)cc3)c2c1 | -3.6 | 1.5 | 4.2 | 17.0 | 5.9 | 0.3 | /
O=C(c1cccc(Br)c1)N1CCN(S(=O)(=O)N2CCOCC2)CC1 | 31.7 | 1.5 | -2.1 | 7.2 | -1.0 | 7.0 | /
